Test results: ChEMBL document CHEMBL3988442, “University of Dundee, Small-Polar-MMV Screening Library” (2021)
The campaign covered roughly 48,000 compounds. About 13,000 (27%) showed an effect of 50% or more. The list shows a part of the results.

test system: Wolbachia pipientis; experiment: Anti-Wolbachia Cell-Based Screen; type: functional; design: scale not given: in the data most compounds retested in dose-response had high values; conditions: 5 µM

Structure (SMILES) | Percent Effect [%]
O=C(NCCOc1ncc(Cl)cc1Cl)c1ccncc1F | -4.331
CSCC[C@@H](CO)n1ccnc1-c1ccncc1 | -26.42
CCOc1cc(CNC(=O)NCc2nc(C)c(C)s2)ccn1 | -14.7
CCN(CC)C(=O)Cn1cc(C(=O)NCCc2nc(C)c(C)s2)nn1 | -0.7768
O=C(C1CC1)N1CCN(Cc2ccncc2)c2ncccc2C1.O=C(O)C(F)(F)F.O=C(O)C(F)(F)F | 97.41
Cc1ccc(F)cc1S(=O)(=O)Nc1cnc(N2CCCC2)nc1 | 3.743
O=S(=O)(N1CCOCC1)N1CCCCC1CCc1ccc(O)cc1 (stereo not drawn) | 2.652
CCn1cnnc1CCNCc1c[nH]nc1-c1ccc(F)cc1 | -1.595
O=C(Cn1cc(C(=O)O)ccc1=O)Nc1ccc(F)cc1Cl | -4.302
CCn1ccnc1CN(C)c1nc(-c2ccc(Cl)cc2)nc2c1CNC2 | -33.82
CCc1ncc2c(n1)CN(c1nccc(C3CCCC3)n1)C2 | 14.73
Cc1noc(CN2CCN(CC(C)O)CC2)n1 (stereo not drawn) | 16.1
CC1CCN(S(=O)(=O)N2CCn3cccc3C2C)CC1 (stereo not drawn) | -8.051
O=C(NS(=O)(=O)Cc1cc(-c2ccccc2)no1)C1CCOCC1 | -7.495
Cc1cc(C(F)(F)F)nn1CCNC(=O)C(C)n1ccnc1C(C)C (stereo not drawn) | 0.9025
CN1CCC(n2nc(Cc3cccc(Cl)c3)nc2Cn2cnnn2)CC1 | 20.47
CCOc1ccc(CN2CCCC(c3nn(C)c(=O)n3CC)C2)cn1 (stereo not drawn) | 24.07
Cc1cccc(OC2CCN(c3nccnc3C#N)CC2)n1 | 4.563
COCC(=O)N1CC[C@@H](N2CCOCC2)[C@@H]1Cc1ccccc1 | -5.655
Cc1ccc(CN2CCn3c(COc4cccnc4)cnc3C2C)o1.O=C(O)C(F)(F)F.O=C(O)C(F)(F)F (stereo not drawn) | 105.5
CC(CO)(NC(=O)Nc1nncs1)C1CCCCC1 (stereo not drawn) | -9.276
O=C1NCC2(CCCN(C(=O)Nc3ccc4occc4c3)CC2)O1 (stereo not drawn) | -22.41
COc1ncnc2c1CCN(c1cc(C(F)(F)F)ncn1)CC2 | -19.6
CCSc1ccc(C(=O)N2CCC3(CC2)[C@H](O)C[C@@H]3O)s1 | 100.2
CN(CCO)Cc1nnc(C2CCN(C(=O)c3cccn3C)CC2)n1C | -1.148
CCNc1cc2c(nn1)CCN(C(=O)CCc1c(C)noc1C)C2 | 85.75
Cc1ccc(NC2CCN(C(=O)c3ccc(C#N)cc3)CC2)nn1 | 103.2

Structure (SMILES) | Percent Effect [%]
O=C(CC1CCCC1)NCCn1nc2ccccn2c1=O | 2.754
CC(C)Nc1ncnc2c1CCN(C(=O)NCc1cccc(F)c1)CC2 | 86.35
CCc1nccn1CCC(=O)N1CCCC1c1cncc(NC)n1 (stereo not drawn) | 72.9
COCCN(Cc1ccoc1)C(=O)c1ccccc1OC | 102.9
c1cncc(OCc2noc3c2CN(Cc2ccoc2)CC3)c1 | 7.434
Cc1cc(CCC(=O)N2CCCC2)nc(C2CCCN2)n1 (stereo not drawn) | 120.7
Cc1ccccc1CNC(=O)N1CC[C@@H]2CN(C)S(=O)(=O)[C@@H]2CC1 | -7.794
O=C(NCC(O)c1ccoc1)Nc1c(F)cccc1F (stereo not drawn) | 35.5
CN(C)CC1CN(C(=O)NCc2ccccc2)Cc2nccn2C1.O=C(O)C(F)(F)F (stereo not drawn) | -13.89
CC(=O)N(C)c1nc(CN2CCN(c3nccs3)CC2)cs1 | -57.57
CC(Cn1cccn1)NCc1csc(-c2ccccc2F)n1 (stereo not drawn) | 0.9927
CN(C)C(=O)N1C[C@@H]2COC[C@]2(c2nnc(C3CC3)o2)C1 | 1.303
CCN1C[C@H]2C3(CCN(C(=O)NC(C)C)CC3)CC[C@@]2(C(=O)N(C)C)C1.O=C(O)C(F)(F)F | -2.762
O=C(NCCc1ccn(-c2ccccc2)n1)N1CCCC(CO)C1 (stereo not drawn) | 104.8
CN(Cc1ccc(F)cc1)[C@@H]1CN(S(C)(=O)=O)C[C@H]1O | 89.96
COc1ccc(C2CC(=O)Nc3c2nc2n3CCCC2)cc1O (stereo not drawn) | 0.05289
O=C(c1ccccn1)N1CC[C@H]2C(=O)N(c3ccsc3)CCO[C@H]2C1 | -15.02
CCC(=O)N1CCC2(CC1)COc1ccccc1S(=O)(=O)N(C)C2 | 3.45
O=C(c1ccncc1)N1CCC(Oc2cccc(C(F)(F)F)c2)CC1 | -12.2
Cc1cc(N2CCN(C(=O)c3cc(Cl)c[nH]3)CC2)nc(C(C)C)n1 | -12.01
CCCC(=O)N(CCCN1CCOCC1)c1nc2c(C)c(C)ccc2s1.Cl | 4.916
Cc1ncc2c(n1)CN(Cc1nc(-c3ccsc3)oc1C)CC2 | 102.9
O=C(O)C(F)(F)F.O=C1C[C@@H]2[C@H](CCN2Cc2ccco2)N1c1ccsc1 | 5.007
CCN1C(=O)CC(c2cnn(C)c2)C12CCN(C(=O)c1ccc[nH]1)CC2 (stereo not drawn) | 13.05
COc1cccc2c1OCC(NCCCOc1cccnc1)C2 (stereo not drawn) | 86.98
O=C(O)C(F)(F)F.O=C(c1cccc(Cl)c1)N1CCCC2(CCCNC2)C1 (stereo not drawn) | -4.426
